Results from PubChem BioAssay AID1347131 (National Center for Advancing Translational Sciences (NCATS), 2019).
The whole screen tested about 410,000 compounds, of which about 2,000 (0.49%) were called active. Not shown: some 8% with an inconclusive outcome. The sample holds actives, similar compounds and a random draw of the others, so the mix is not that of the screen. The call rests on the fitted dose curve; tested in HEK293 reporter line.

assay: qHTS Assay for Foot and Mouth Disease Virus Antivirals: Primary Screen against the MLPCN compound library; conditions: FMDV antiviral cell-based qHTS; series mostly up to 57.9 µM; activity, negative = inhibition: at the top concentration; further: nearly all actives have a fitted effect of over 55% in size
Potency means the concentration at half of the fitted maximal effect.

Row | Structure (SMILES) | activity, negative = inhibition | Potency
1 | COCC(C)n1c(C)cc(C(=O)COC(=O)c2cc(=O)[nH]c3ccccc23)c1C (stereo unspecified) | -25.1% (inactive) | 
2 | CCCC(=O)Nc1cccc(NC(=O)c2cccc([N+](=O)[O-])c2C)c1 | -33.7% (inactive) | 
3 | O=C(COc1ccc2c3c(c(=O)oc2c1)CCC3)N1CCN(c2ccc(F)cc2)CC1 | -35.2% (inactive) | 
4 | O=C(Nc1ccc2c(c1)OCCO2)c1cccc2nc3ccccc3nc12 | -34.5% (inactive) | 
5 | O=C(NCCc1ccc(F)cc1)C(=O)NCC(c1cccs1)S(=O)(=O)c1ccccc1 (stereo unspecified) | -31.1% (inactive) | 
6 | Cc1nn2c(=O)cc(COC(=O)c3ccc(C(C)(C)C)cc3)nc2s1 | -6.5% (inactive) | 
7 | CCc1ccccc1NC(=O)Cn1nc(C)c2nn(-c3ccc(Cl)cc3)c(C)c2c1=O | -30.7% (inactive) | 
8 | O=C(CSCc1ccc(F)cc1)N1CCN(c2ccc(F)cc2)CC1 | -30.1% (inactive) | 
9 | Cc1cc(C(=O)Nc2nc(C)c(C(=O)N(C)C)s2)ccc1[N+](=O)[O-] |  | 15.8 µM (active)
10 | COc1cccc2sc(N3CCN(c4nc5ccccc5s4)CC3)nc12 | -45.2% (inactive) | 
11 | Fc1ccc(-c2noc(-c3ccc4c(c3)CCO4)n2)cc1 |  | 12.6 µM (active)
12 | COc1ccc(N(C)S(=O)(=O)c2cccc(C(=O)Nc3nc(C)c(C(C)=O)s3)c2)cc1 | -50.3% (inactive) | 
13 | COc1ccc(-c2noc(CCCOc3ccccc3)n2)cc1OC | -34.9% (inactive) | 
14 | COc1cc(-c2cc(NC=O)c3ncc(-c4cccc(C(F)(F)F)c4)n3c2)cc(OC)c1OC | -31.8% (inactive) | 
15 | COc1ccc(NC(=O)c2cc(-c3ccccn3)nc3ccccc23)cc1S(=O)(=O)N(C)C | -35.2% (inactive) | 
16 | CCc1c(C)c2ccc(O)c(CN3CCN(c4ccccc4)CC3)c2oc1=O | -32.6% (inactive) | 
17 | COc1cc(NS(=O)(=O)c2cc(Br)cc3c2N(C(=O)C2CC2)CC3)cc(OC)c1 |  | 12.6 µM (active)
18 | CN(C)Cc1n[nH]c(=O)c2ccccc12 | 0.231% (inactive) | 
19 | CC(=O)N1CCN(c2ccc(NC(=O)c3cccc(F)c3)cc2)CC1 | 124% (inactive) | 
20 | O=C(CCCOc1ccc(Cl)cc1)NCC1CCCO1 (stereo unspecified) | -30.2% (inactive) | 
21 | COc1ccc(C(C)=O)cc1COC(=O)CNC(=O)c1ccccc1F | -36.6% (inactive) | 
22 | O=C(Nc1ccccc1)Nc1ccc(O)c2ccccc12 | -12.1% (inactive) | 
23 | Cc1noc(C)c1COc1ccc(C(=O)N2CCN(c3ccccn3)CC2)cc1 | -31.9% (inactive) | 
24 | CC(=O)N(Cc1cc2cc(C)ccc2[nH]c1=O)c1cccc(C)c1C | -31.5% (inactive) | 

Row | Structure (SMILES) | activity, negative = inhibition | Potency
25 | c1csc(CNc2ccc3c(c2)OCCO3)c1 | -50.6% (inactive) | 
26 | CCC(Sc1nc(C)cc(C)n1)C(=O)O (stereo unspecified) | -22.8% (inactive) | 
27 | CCOC(=O)c1cc(C)n(CC2CCC(C(=O)Nc3ccc(C(=O)OC)cc3)CC2)c1C (stereo unspecified) | -31.3% (inactive) | 
28 | Nc1cc(C(=O)OCC(=O)NCCNC(=O)COC(=O)c2ccc(Cl)c(N)c2)ccc1Cl | -32.3% (inactive) | 
29 | COc1cc(/C=C(\C#N)c2nc3ccccc3[nH]2)cc(Cl)c1OCc1ccccc1Cl | -41.7% (inactive) | 
30 | CCOc1ccc(-n2c(SCc3nc(-c4ccc(OC)cc4)no3)nnc2-c2ccncc2)cc1 | -39.4% (inactive) | 
31 | CCOC(=O)/C=C/C(=O)Nc1ccc(S(=O)(=O)N2CCCCCC2)cc1 | -33.1% (inactive) | 
32 | CCOC(=O)c1sc(=S)n(C)c1NC(=O)c1ccccc1 | -30.6% (inactive) | 
33 | Cc1cccc(NC(=O)CSc2nnc(NC(=O)CN3CCOCC3)s2)c1 | -34.9% (inactive) | 
34 | Cc1ccc(S(=O)(=O)N/N=C/c2ccc(OCC(=O)N3CCOCC3)cc2)cc1 | 121% (inactive) | 
35 | C=CC[C@@H](CC(=O)OC(C)(C)C)C(=O)OC[C@@H]1CCCN1C(=O)[C@@H](CC=C)CC(=O)N[C@@H](CO)Cc1ccccc1 | -31% (inactive) | 
36 | CCOc1cccc(C(=O)Nc2nnc(-c3ccco3)s2)c1 |  | 11.2 µM (active)
37 | O=C(Nc1ccc(Br)cc1)c1cccc(N2C(=O)C3CCCCC3C2=O)c1 (stereo unspecified) | -34.9% (inactive) | 
38 | O=Cc1cc(Cl)ccc1OCCN1CCC(Cc2ccccc2)CC1 | -35.1% (inactive) | 
39 | Cc1ccc(NC(=S)Nc2ccc3[nH]c(=O)[nH]c3c2)cc1 | -37.6% (inactive) | 
40 | CCN(CC)CCNC(=O)COc1ccc(OC)cc1 | -21.5% (inactive) | 
41 | CCn1c(N2CCN(S(=O)(=O)c3ccccc3C(F)(F)F)CC2)nc2ccccc21 | -46.9% (inactive) | 
42 | COc1ccccc1N=C1SCC(=O)N1c1ccccc1OC | -30.3% (inactive) | 
43 | CC(=O)NC12CC3CC(C1)CC(C(=O)Oc1ccc(N(C)S(=O)(=O)c4cc(C)ccc4C)cc1)(C3)C2 | -36.6% (inactive) | 
44 | COc1cccc(C(=O)Nc2cccc(-c3nnc(-c4ccccc4)o3)c2)c1 | -69.2% (inactive) | 
45 | Clc1ccc(OCc2cc(-c3ccccc3)no2)c(Cl)c1 |  | 12.6 µM (active)
46 | COC(=O)C1=C(C)N(c2cccc3ccccc23)C(=O)C1 | -41.1% (inactive) | 
47 | COc1cc2c(cc1OC)CN(C(=O)c1cc(Cl)nc(Cl)c1)CC2 | -38.8% (inactive) | 
48 | Cn1c(=O)[nH]c(=O)c2c1nc(N1CCCCC1)n2CC(O)COc1ccc([N+](=O)[O-])cc1 (stereo unspecified) |  | 10 µM (active)

Row | Structure (SMILES) | activity, negative = inhibition | Potency
49 | c1ccc(C2=Nn3c(nnc3-c3ccccn3)SC2)cc1 | -38.5% (inactive) | 
50 | COc1cccc(-c2nc(CS(=O)(=O)CC(=O)NCCCc3ccccc3)c(C)o2)c1 | -31.5% (inactive) | 
51 | COc1cccc2cc(C(=O)Nc3cccc(C)n3)c(=O)oc12 |  | 8.91 µM (active)
52 | Cc1ccc(S(=O)(=O)Nc2c(C)cc([N+](=O)[O-])cc2C)cc1 | -33.5% (inactive) | 
53 | COc1cccc(Nc2c3c(nc4c(-c5ccccc5)c(C)nn24)CCC3)c1 | -38.7% (inactive) | 
54 | Nc1nc(CSc2n[nH]c(-c3ccccc3)n2)nc(Nc2ccccc2)n1 |  | 25.1 µM (active)
55 | CN(c1ccccc1)S(=O)(=O)c1ccc(C(=O)NCCc2ccc(F)cc2)cc1 | -32.5% (inactive) | 
56 | Cc1c(NC(=O)c2ccc(-c3ccccc3)cc2)cccc1C(=O)O |  | 5.01 µM (active)
57 | CC(C)c1cccc(C(C)C)c1NC(=O)CNCC(O)c1ccccc1 (stereo unspecified) | -30.4% (inactive) | 
58 | COc1ccc(NC(=O)c2ccc(COc3ccccc3OC)o2)cc1OC | -31.3% (inactive) | 
59 | CC(=O)c1sc(NC(=O)C2COc3ccccc3O2)nc1C (stereo unspecified) |  | 11.2 µM (active)
60 | O=C(NCCc1nc(-c2ccc(F)cc2)no1)c1ccc(F)cc1 | -36.1% (inactive) | 
61 | O=C1C(C=Nc2ccccc2)=C(O)c2ccccc21 |  | 10 µM (active)
62 | CN(C(=O)OC(C)(C)C)c1ccc(-c2nc3ccccc3s2)cc1 | -100% (inactive) | 
63 | CCOc1ccc(CNC(=O)CCCn2ccc3cc(S(=O)(=O)N4CCCC4)ccc32)cc1 | -31.1% (inactive) | 
64 | N=c1oc2ccccc2cc1C(=O)Nc1ccccc1 |  | 11.2 µM (active)
65 | O=C(/C=C/Nc1ccccc1)c1ccccc1 |  | 7.94 µM (active)
66 | O=C(NCCCCc1ccccc1)NC[C@@H]1CC[C@@H](Cc2ccc(-c3ccccc3)cc2)O1 | -31.2% (inactive) | 
67 | O=C(Nc1cccc(Cl)c1N1CCOCC1)c1cc([N+](=O)[O-])ccc1N1CCOCC1 | -37.2% (inactive) | 
68 | Cc1ccc(OCCSc2nc3ccc(NC(=O)c4ccc(F)cc4)cc3s2)cc1 | -39.9% (inactive) | 
69 | CSc1ccccc1OCc1cc(C(=O)NCC(C)(C)N2CCOCC2)no1 | -23.1% (inactive) | 
70 | COc1cccc(-c2cc(C(=O)NC3CC3)c3ccccc3n2)c1 | -36.4% (inactive) | 
71 | Clc1ccc(-c2cn3cc(Br)ccc3n2)cc1Cl |  | 14.1 µM (active)
72 | CN(C)c1ccc(N/C=C/C(=O)c2ccco2)cc1 |  | 8.91 µM (active)

Row | Structure (SMILES) | activity, negative = inhibition | Potency
73 | CCn1c(=O)c(C(=O)NCc2ccc(OC)c(OC)c2)c(O)c2ccccc21 | -36.9% (inactive) | 
74 | COc1cc(SC)ccc1C(=O)Nc1nc2ccccc2[nH]1 | -100% (inactive) | 
75 | CCOC(=O)c1ccc[n+](C(C)C(=O)c2ccc(-c3ccccc3)cc2)c1 (stereo unspecified) | -34.3% (inactive) | 
76 | O=C(NNC(=O)c1ccc2c(=O)n3c(nc2c1)CCC3)c1cccc(Cl)c1 | -31.4% (inactive) | 
77 | O=C(/C=C/c1cc([N+](=O)[O-])ccc1OC(F)F)Nc1cccc([N+](=O)[O-])c1 | -28.7% (inactive) | 
78 | CN1/C(=C\C(=O)CSc2nnc(N)s2)C(C)(C)c2ccccc21 | -30.2% (inactive) | 
79 | COc1ccc(NC(=O)CN(C)C(=O)c2cccc(S(=O)(=O)N3CCN(c4ccccc4)CC3)c2)cc1 | -12% (inactive) | 
80 | Cc1ccc2nc(-c3ccc(NC(=O)COC(=O)c4ccco4)cc3)sc2c1 |  | 12.6 µM (active)
81 | COc1ccccc1CC1(C)C(=O)Nc2ccc(OC(F)(F)F)cc21 (stereo unspecified) | -32.7% (inactive) | 
82 | COc1cc2c(cc1NC(=O)c1cc(-c3ccncc3)nc3ccccc13)oc1ccccc12 | -31.8% (inactive) | 
83 | O=S(=O)(N/N=C\c1ccc2c(c1)OCO2)c1ccc(Cl)cc1 | 102% (inactive) | 
84 | CCOC(=O)c1cn[nH]c1NC(=S)Nc1ccc(OC)cc1 |  | 17.8 µM (active)
85 | COc1cc(SC)ccc1C(=O)Nc1ccccn1 |  | 17.8 µM (active)
86 | CCc1ccc(NC(=O)CSCc2nc(N)nc(Nc3ccccc3CC)n2)cc1 | -34.6% (inactive) | 
87 | CCCCCn1c(NC(=O)c2ccco2)c(C(=O)OCC)c2nc3ccccc3nc21 | -41.5% (inactive) | 
88 | O=c1nc(N/N=C/C=C/c2ccccc2)cn[nH]1 |  | 14.1 µM (active)
89 | N#C/C(=C/c1ccc(N2CCCCC2)o1)C(=O)NCCc1c[nH]c2ccccc12 | -32% (inactive) | 
90 | Cc1ccc(-n2ncc3c(NC4CCCCC4)ncnc32)cc1 |  | 20 µM (active)
91 | Cc1ccc2c(c1)-c1c(cnn1CC(=O)N(Cc1ccco1)C1CCCCC1)CO2 | -31.6% (inactive) | 
92 | Fc1ccc(CN2CCN3CCCC3C2C2CCCCC2)cc1F (stereo unspecified) | -43.8% (inactive) | 
93 | CC(C)(C)C(=O)Nc1ccc(-c2nc3ccccc3s2)cc1 | -67.5% (inactive) | 
94 | CCC1Sc2ccc(S(=O)(=O)CCC(=O)NCc3ccco3)cc2NC1=O (stereo unspecified) | -39.4% (inactive) | 
95 | C=C(C(=O)c1ccccc1)C(c1ccccc1)C(C)C(=O)c1ccccc1 (stereo unspecified) | -30.2% (inactive) | 
96 | CCOc1ccc(NC(=O)CN2C(=O)CCSc3ccc(S(=O)(=O)N4CCCC4)cc32)cc1 | -41.6% (inactive) | 
